# A number with no mark means an inactive call.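 Rule for the calls: active = viability increase at or above a cutoff of the median across tested compounds plus 3 SD (cut at about 8.5% in these data, passing the limit was not always enough); inconclusive = some gains above the cutoff, reason not given; inactive = the rest.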
# Assay: viability gain of MRP-1-high H69AR cells under doxorubicin, pilot screen, MRP-1 activator project, CellTiter-Glo, duplicate (AID 807);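 note: compound pretreatment 18-22 h then 72 h combined with doxorubicin; 0% = doxorubicin alone and 100% = vehicle without doxorubicin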
# Conditions: H69AR viability with doxorubicin, CellTiter-Glo luminescence; at 10 µM; stronger effect = higher value
row,Compound,viability increase [%]
1,COc1ccc(C(=O)N2CCN(c3ccc(C)cc3C)CC2)cc1OC,3.24
2,CCc1ccccc1N1CSC2=C(C#N)C(c3ccccc3F)CC(=O)N2C1 (stereo unspecified),-7.03
3,CN1C(=O)CC(N2CCN(c3ncccn3)CC2)C1=O (stereo unspecified),0.31
4,CCCCN(C)CCNC(=O)Cn1c(=O)sc2ccccc21,-2.43
5,Cc1ccc(S(=O)(=O)Cc2ccc(C(=O)N3CCN(c4ccccn4)CC3)o2)cc1,-4.22
6,CCOC(=O)C1CCN(C(=O)CN(c2ccc(OC)c(OC)c2)S(=O)(=O)c2ccccc2)CC1,0.05
7,CCc1cc(C(=O)COc2ccccc2F)c(O)cc1O,-2.43
8,O=C(Cn1cc2c(n1)CCCC2)NCC1CCCO1 (stereo unspecified),0.41
9,COC(=O)C(C(=O)OC)=C(/C=C/N(C)C)N(C)C,-0.39
10,CCCS(=O)(=O)c1nc(S(=O)(=O)c2ccc(C)cc2)c(N2CCCC2)s1,-2.03
11,COc1cccc(CNC(=O)CCS(=O)(=O)c2cccc3nonc23)c1,-3.04
12,N#CC1=C(O)CCCn2c1nc1ccccc1c2=O,-0.39
13,COc1cc(S(=O)(=O)NCc2ccc3c(c2)OCO3)ccc1Cl,-2.38
14,Cc1nc2sc(C(c3ccccc3)N3CCN(CCO)CC3)c(O)n2n1 (stereo unspecified),-1.6
15,CC1=CC(C)(C)N(C(=O)CSc2nccn2C)c2cc(C)ccc21,-3.04
16,c1ccc(-c2nnc(-c3ccccn3)nn2)nc1,0.07

# Source: PubChem BioAssay
